Article PMC5540273 (PLoS ONE, 2017)

What was measured:
Conditions in all cases: concentration: 1 μM, replicates: in singlicate; n = 1
[1] = test system: JAK1(JH2domain-pseudokinase)
[2] = test system: JAK2(JH1domain-catalytic)
[3] = test system: JAK3(JH1domain-catalytic)
JNK1 = test system: T1, JNK1
T1 construct: gene MAPK8

JNK2 = test system: T2, JNK2
T2 construct: gene MAPK9

JNK3 = test system: T3, JNK3
T3 construct: gene MAPK10

KIT-autoinhibited = test system: KIT-autoinhibited
KIT = test system: KIT
LATS1 = test system: LATS1
LATS2 = test system: LATS2
LCK = test system: LCK
LIMK1 = test system: LIMK1
LIMK2 = test system: LIMK2
LKB1 = test system: T4, LKB1
T4 construct: gene STK11

LOK = test system: T5, LOK
T5 construct: gene STK10

LRRK2 = test system: LRRK2
LTK = test system: LTK
LYN = test system: LYN
LZK = test system: T6, LZK
T6 construct: gene MAP3K13

MAK = test system: MAK
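Also: KINOMEscan kinase panel screen.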

Row | SMILES | %Inh [1] [%] | %Inh [2] [%] | %Inh [3] [%] | %Inh (JNK1) [%] | %Inh (JNK2) [%] | %Inh (JNK3) [%] | %Inh (KIT-autoinhibited) [%] | %Inh (KIT) [%] | %Inh (LATS1) [%] | %Inh (LATS2) [%] | %Inh (LCK) [%] | %Inh (LIMK1) [%] | %Inh (LIMK2) [%] | %Inh (LKB1) [%] | %Inh (LOK) [%] | %Inh (LRRK2) [%] | %Inh (LTK) [%] | %Inh (LYN) [%] | %Inh (LZK) [%] | %Inh (MAK) [%]
1 | CN(C)S(=O)(=O)c1cc(-c2ccc3nccc(-c4cccc(S(N)(=O)=O)c4)c3c2)cnc1N [GSK1669921] | 12 | 24 | 0 | 17 | 0 | 0 | 0 | 21 | 0 | 14 | 7 | 86 | 5 | 0 | 0 | 27 | 39 | 0 | 0 | 19
2 | O=C(O)C(F)(F)F.O=C(O)C(F)(F)F.O=c1[nH]ccc2nc(N[C@@H]3CCCNC3)nc(Nc3ccc(S(=O)(=O)N4CCOCC4)cc3)c12 [GSK2177277] | 82 | 98.7 | 99.3 | 99.4 | 93.4 | 98.6 | 70 | 99.8 | 92.6 | 96.9 | 78 | 0 | 0 | 92.1 | 78 | 88 | 79 | 73 | 59 | 0
3 | Cc1ccc(C(=O)Nc2ccc(Nc3ccnc4cc(-c5nccs5)ccc34)cc2O)cc1.Cl [GW494702] | 0 | 25 | 0 | 18 | 3 | 9 | 0 | 73 | 0 | 0 | 86 | 26 | 0 | 0 | 68 | 0 | 1 | 65 | 21 | 46
4 | Cl.c1ccc(-c2ccc3c(Nc4ccc5[nH]ncc5c4)ccnc3c2)nc1 [GW440137] | 0 | 36 | 0 | 9 | 27 | 15 | 0 | 94.4 | 0 | 3 | 42 | 9 | 23 | 0 | 2 | 0 | 18 | 31 | 1 | 21
5 | c1ccc(-c2n[nH]cc2Nc2ccnc3ccccc23)nc1 [GW694077] | 33 | 94.2 | 88 | 92.6 | 60 | 90 | 0 | 33 | 0 | 0 | 0 | 0 | 13 | 94 | 0 | 78 | 0 | 0 | 0 | 0
6 | CN(C)Cc1ccc(-c2ccc3c(Nc4ccc(Oc5ccccn5)cc4)ccnc3c2)o1 [GW567148] | 0 | 18 | 0 | 19 | 4 | 0 | 0 | 92.8 | 0 | 0 | 92.9 | 0 | 0 | 0 | 52 | 48 | 0 | 17 | 27 | 13
7 | COc1cc(Nc2nccc(N3CCC(NC(=O)c4cc5ccccc5s4)C3)n2)cc(OC)c1OC (stereo not drawn) [GSK1379760] | 0 | 76 | 0 | 17 | 16 | 23 | 0 | 36 | 57 | 5 | 29 | 17 | 24 | 14 | 84 | 0 | 13 | 31 | 30 | 23
8 | Oc1cc(Nc2ccnc3cc(I)ccc23)ccc1F [GW552771] | 0 | 7 | 0 | 32 | 43 | 28 | 0 | 70 | 0 | 0 | 78 | 8 | 0 | 0 | 0 | 55 | 4 | 20 | 9 | 22
9 | CCc1ccc(-c2ccc3c(c2)-c2c(cnn2C)S(=O)(=O)N3C)cc1 | 5 | 2 | 5 | 0 | 0 | 0 | 0 | 2 | 0 | 0 | 0 | 0 | 0 | 29 | 16 | 1 | 3 | 0 | 14 | 14
